Screening results as filed in PubChem.
Compounds with a hit are over-represented: about 3% of the library has one in this group of screens.
MITF TRPM1 inh = inhibitors of MITF-dependent TRPM1 promoter reporter, primary screen, cell-based, SK-MEL-5, single point, luciferase; inhibition, % at 12.5 µM; SK-MEL-5 TRPM1 promoter luciferase, 24 h; AID 488899, 2010; 330,000 compounds, 0.83% hits;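 active = mean inhibition across replicates of 60% or more, whatever share of single replicates reaches that level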
MITF act = activators of MITF-driven TRPM1 promoter reporter, primary screen, cell-based, SK-MEL-5, luciferase, single point | 300,000 compounds, 0.75% hits | activation, % at 12.5 µM | SK-MEL-5 TRPM1-promoter luciferase, 24 h; % of positive control, neutral wells = 0;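 active = mean activation of at least 80% with every replicate also reaching 80%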
EBV LMP1 NFkB = EBV LMP1-driven NF-kappaB luciferase reporter inhibitors, primary screen, cell-based, luminescence, single point | LMP1-induced NF-kappaB luciferase reporter cells | inhibition, % at 12.5 µM | 350,000 compounds, 0.69% hits; in the data active = inhibition above about 41%
LGR2 inh = inhibitors of bursicon-induced LGR2 CRE-luciferase signal, primary screen, cell-based, HEK293, CRE-luciferase reporter, bursicon stimulation | inhibition, % at 9.99 µM | AID 720647, 2013 | bursicon-stimulated, 4 h | 380,000 compounds, 0.35% hits | Drosophila bursicon receptor LGR2 (rickets);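 active = drop in luminescence signal, shown as inhibition above about 50% in the replicate tests, limit read from the data, passing the limit was not always enough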;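 note: agonist challenge used bursicon conditioned medium at about half maximal strength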
TROY NFkB inh = inhibitors of TROY-driven NF-kB signaling, primary screen, Q293 LMP1-TROYcd cells, NF-kB luciferase, uHTS. AID 1347056, 2019. Q293 LMP1-TROYcd NF-kB luciferase reporter, 4 h. inhibition, % at 10 µM. 360,000 compounds, 0.98% hits;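 active = compounds whose plate-normalised and pattern-corrected inhibition of the luciferase reporter signal at the single screening dose is 50% or more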
TWEAK Fn14 block = inhibitors of TWEAK-Fn14 signaling, primary screen, luciferase reporter cells, uHTS | TWEAK-stimulated Fn14 reporter cells, luciferase luminescence, 8 h | inhibition, % at 10 µM | 360,000 compounds, 2% hits | AID 1159606, 2016; in the data active = inhibition above about 50%
Numbers stand for hits; 0 = inactive; - = not tested or not shown.

SMILES | MITF TRPM1 inh | MITF act | EBV LMP1 NFkB | LGR2 inh | TROY NFkB inh | TWEAK Fn14 block
CCN(CC)S(=O)(=O)c1ccc(C(=O)Nc2ccc(Cc3ccncc3)cc2)cc1 | 0 | 0 | 0 | 0 | 0 | 58
C[C@@H]1CN([C@H](C)CO)C(=O)Cc2cc(NC(=O)Cn3cnnn3)ccc2O[C@@H]1CN(C)C(=O)Nc1cccc2ccccc12 | - | - | - | 0 | - | -
Cc1cc(-c2nnc(SCC(=O)Nc3nc(-c4ccc(Cl)cc4)cs3)o2)no1 | 0 | 0 | 0 | 0 | 0 | 83
COc1ccc(S(=O)(=O)c2cnc3ccccc3n2)cc1 | 0 | 0 | 0 | 0 | 0 | 0
COc1cccc(/C=N/n2c(C3CCCCC3)n[nH]c2=S)c1O | 0 | 0 | 0 | 0 | 0 | 60
Cc1cccc(CS(=O)(=O)Cc2ccc(C(=O)NC(C)c3ccccc3)o2)c1 (centres undefined) | 0 | 0 | 0 | 0 | 0 | 0
CC1Cc2ccccc2N1C(=S)NC(=O)c1ccco1 (centres undefined) | 0 | 0 | 0 | 0 | 0 | 0
COc1ccccc1S(=O)(=O)N[C@@H]1CC[C@@H](CCNC(=O)C2CC2)O[C@H]1CO | - | - | - | 0 | - | -
COc1ccc(Sc2ccc(-c3nc4cnccn4c3NC3CCCCC3)cc2OC)cc1 | 0 | 0 | 0 | 0 | 0 | 62.0
Cc1ccc(NC(=O)c2ccc(NC(=O)c3ccccc3)cc2)cc1C | 0 | 0 | 0 | 0 | 0 | 0
Cc1cc(C)c(S(C)(=O)=O)c(Oc2ccccc2C)n1 | 0 | 0 | 0 | - | 0 | 0
Cn1cnc(CCNC(=O)C[C@H]2CC[C@@H]3[C@H](COC[C@H](O)CN3C(=O)Nc3ccccc3)O2)c1 | - | - | - | 0 | - | -
Cc1cccc(CSc2nnc(CCCCCNC(=O)OC(C)(C)C)o2)c1 | 0 | - | 0 | 0 | 72 | 0
COc1cccc(Nc2nc3ccc(OC)cc3s2)c1 | 0 | 115 | 0 | 0 | 0 | 0
C/C(=N/NC(=O)CCc1ccccc1)c1ccc2c(c1)OCO2 | 0 | 0 | 0 | 0 | 0 | 0
COc1cc(/C=C/C(=O)N2CCN(C(=O)/C=C/c3cc(OC)c(OC)c(OC)c3)CC2)cc(OC)c1OC | 0 | 0 | 0 | - | 0 | 0
COC(=O)c1ccc(NCc2cc(O)ccc2O)cc1O | 0 | 0 | 0 | 0 | 0 | 82.7
NC(=O)COc1ccccc1C1=NO[C@@](CC(=O)O)(C(=O)Nc2ccc3c(c2)OCCO3)C1 | 0 | 0 | - | 0 | 0 | 0
O=c1c(Sc2ccccc2)c(C(F)(F)F)[nH]n1-c1ccccc1 | 0 | - | 0 | - | 53.0 | 0
C[C@H](CO)N1C[C@H](C)[C@@H](CN(C)S(=O)(=O)c2ccccc2)Oc2ccc(NC(=O)CCN3CCOCC3)cc2CC1=O | - | - | - | 0 | - | -
C[C@@H]1CN([C@H](C)CO)C(=O)Cc2cc(NS(=O)(=O)c3cccs3)ccc2O[C@H]1CN(C)CC1CC1 | - | - | - | 0 | - | -
CC(C)Oc1ccc(C(=O)Nc2nnc(SCC(=O)N3CCOCC3)s2)cc1 | 0 | 0 | 70 | 74 | 0 | 50
O=C(C[C@H]1CC[C@H]2[C@@H](COC[C@H](O)CN2Cc2nccs2)O1)NCc1ccc(Cl)cc1 | - | - | - | 0 | - | -
O=C(/C=C/c1cccc([N+](=O)[O-])c1)c1ccc([N+](=O)[O-])o1 | 98.9 | 0 | 0 | 0 | 72.5 | 97.9
C[C@H]1CN([C@@H](C)CO)C(=O)c2c(c3ccccc3n2C)-c2ccccc2CO[C@H]1CN(C)S(=O)(=O)c1ccc(C(F)(F)F)cc1 | - | - | - | 0 | - | -
C[C@@H]1CN([C@H](C)CO)C(=O)c2cc(NS(=O)(=O)c3cccs3)ccc2O[C@@H]1CN(C)S(=O)(=O)c1ccccc1 | - | - | - | 0 | - | -
Cc1cc(=O)[nH]c(SCC(=O)c2ccc3c(c2)NC(=O)CO3)n1 | 0 | 0 | 0 | 0 | 0 | 0
CCN=c1scc(-c2cccs2)n1/N=C/c1cc(OC)ccc1O | 0 | 0 | 0 | 0 | 0 | 62.5
O=C(NNC(=O)c1ccccc1-n1cccc1)c1ccc(Cl)cc1 | 0 | 0 | 0 | - | 0 | 83.2
CN=c1scc(C)n1/N=C/c1ccc(O)cc1O | 0 | 0 | 0 | - | 0 | 64
